# Assay results taken from ChEMBL document CHEMBL3988442, “University of Dundee, Small-Polar-MMV Screening Library” (2021).
# In all, about 66,000 compounds went through this assay and about 960 (1.5%) showed an effect of 50% or more. This excerpt belongs to a sample that is enriched for strong results.
# Test system: Trypanosoma brucei
# Experiment: Trypanosoma brucei 72 hour study
# Format: functional, organism-based
# Parameters: scale not given: in the data most compounds retested in dose-response had high values
structure (smiles),measurement,setting,value
c1ccc2c(c1)CCN(c1nc(-c3ccncc3)nc3c1CCNC3)C2,Percent Effect,"30 µM, 30.03 µM",-16.52%
CSc1ccc(C(CN)N2CCc3sccc3C2)cc1 (stereo not drawn),Percent Effect,"30 µM, 30.03 µM",-3.703%
CN(Cc1ccc(N(C)C)cc1)C(=O)CSc1ccc(Br)cc1,Percent Effect,"30.3 µM, […]",12.7%
CNC(=O)c1ccc(CN(C)C(=O)Nc2nnc(C(C)C)s2)cc1,Percent Effect,"30 µM, 30.03 µM",1.168%
CC(C)CS(=O)(=O)N1C[C@H]2C[C@H](C(=O)N3CCN(C)CC3)[C@@H](C1)O2.O=C(O)C(F)(F)F,Percent Effect,"30.3 µM, […]",-51.72%
COc1ccccc1CC1CCCN(CC(=O)NC2CC2)C1 (stereo not drawn),Percent Effect,"30.3 µM, […]",6.426%
Cc1cnn(CCNCc2nc(CNC(=O)c3ccccc3)no2)c1,Percent Effect,"30.3 µM, […]",55.13%
CC(NC(=O)NCc1cc(Br)cs1)c1ccccn1 (stereo not drawn),Percent Effect,10 µM,-58.94%
COc1ccc(CN2CCC(c3nnc(-c4scnc4C)o3)CC2)cc1,Percent Effect,"30.3 µM, […]",3.062%
CCCn1cc(-c2ccnc(NC3CCc4ccccc4C3)n2)c(C)n1 (stereo not drawn),Percent Effect,"30 µM, 30.03 µM",2.067%
CCCn1ncc(-c2ccnc(N[C@@H]3C[C@@H]4CC[C@H]3C4)n2)c1C,Percent Effect,"30.3 µM, […]",89.15%
CCCn1cc(-c2ccnc(NC3CCc4ccccc43)n2)c(C)n1 (stereo not drawn),Percent Effect,"30 µM, 30.03 µM",34.15%
CCc1cc(N[C@@H]2C[C@H]3CC[C@@H]2C3)n2nccc2n1,Percent Effect,"30 µM, 30.03 µM",24.99%
CCCn1ncc(-c2ccnc(NC3CC(C)(C)NC(C)(C)C3)n2)c1C,Percent Effect,"30.3 µM, […]",25.37%
CCCn1cc(-c2ccnc(NC3CCCc4ccccc43)n2)c(C)n1 (stereo not drawn),Percent Effect,"30 µM, 30.03 µM",15.8%
CCCn1ncc(-c2ccnc(NC3CCSC3)n2)c1C (stereo not drawn),Percent Effect,"30.3 µM, […]",99.54%
CCCn1ncc(-c2ccnc(NC3CCCc4ccccc43)n2)c1C (stereo not drawn),Percent Effect,"30 µM, 30.03 µM",93.43%
Cn1ncc2c(N[C@@H]3C[C@@H]4CC[C@H]3C4)nc(-c3ccncc3)nc21,Percent Effect,"30.3 µM, […]",-15.13%
Cc1ccc(C(=O)N2CCC3(CCN3c3ncccn3)C2)cn1.O=C(O)C(F)(F)F (stereo not drawn),Percent Effect,"30 µM, 30.03 µM",-27.47%
COC(=O)CCN(C)C(=O)c1csc(Cc2ccccc2F)n1,Percent Effect,"30 µM, 30.03 µM",-48.33%
O=C(O)C(F)(F)F.O=C(c1ccccc1)N1CCC2(CCCN2c2ncccn2)CC1,Percent Effect,"30 µM, 30.03 µM",-3.287%
Oc1cccc(CN2C[C@H]3CC[C@@H]2CN(Cc2ccc(F)cc2)C3)c1,Percent Effect,"30.3 µM, […]",102.6%
CCCN1C[C@H]2CC[C@@H]1CN(Cc1cccc(O)c1)C2,Percent Effect,"30.3 µM, […]",-137.4%
Cc1nnsc1CN1C[C@H]2CC[C@@H]1CN(Cc1ccc(F)cc1)C2,Percent Effect,"30 µM, 30.03 µM",-34.67%
Cc1ccc(CN2CCc3nnc(COCCN(C)C)n3CC2)o1.O=C(O)C(F)(F)F.O=C(O)C(F)(F)F,Percent Effect,"30.3 µM, […]",-5.489%
Cc1ccc2c(n1)N(CC1CC1)CCN(Cc1cnn(C)c1)C2,Percent Effect,"30.3 µM, […]",-21.1%
c1cc(-c2cn3nccc3nc2C2CCCCC2)nc(N2CCCC2)n1,Percent Effect,"30.3 µM, […]",41.66%
CN1CCCN(c2nccc(-c3c[nH]nc3-c3ccncc3)n2)CC1,Percent Effect,"30.3 µM, […]",10.61%
CN1CCCN(c2nccc(-c3cncnc3C3CCCCC3)n2)CC1,Percent Effect,"30.3 µM, […]",-3.717%
c1cc(-c2c[nH]nc2C2CCCCC2)nc(N2CCCCCC2)n1,Percent Effect,"30.3 µM, […]",99.82%
CN1CCCN(c2nccc(-c3cc(C(=O)O)ccn3)n2)CC1,Percent Effect,"30 µM, 30.03 µM",-37.76%
CN1CCN(c2nccc(-c3cncnc3C3CCCCC3)n2)CC1,Percent Effect,"30.3 µM, […]",-9.341%
Cc1ccnc(N2CCC(C(N)=O)CC2)n1,Percent Effect,"30.3 µM, […]",-17.59%
Nc1nccc(-c2c[nH]nc2C2CCCCC2)n1,Percent Effect,"30 µM, 30.03 µM",44.22%
NC(=O)[C@H]1CCCN(c2nccc(-c3c[nH]nc3-c3cccnc3)n2)C1,Percent Effect,"30.3 µM, […]",-17.38%
CN1CCCN(c2nccc(-c3c[nH]c4ccc(Br)cc34)n2)CC1,Percent Effect,"30.3 µM, […]",99.21%
CN1CCCN(c2nccc(-c3c[nH]nc3C3CCCCC3)n2)CC1,Percent Effect,"30 µM, 30.03 µM",98.42%
NC(=O)C1CCN(c2nccc(-c3c[nH]nc3C3CCCCC3)n2)CC1,Percent Effect,"30.3 µM, […]",100.2%
Cc1nnsc1C(=O)N1CCCC(n2nnc3cc(F)ccc32)C1 (stereo not drawn),Percent Effect,"30.3 µM, […]",2.47%
CC1COCCN1Cc1nc(-c2ccsc2)no1 (stereo not drawn),Percent Effect,"30.3 µM, […]",-0.3401%
same,Percent Effect,"10 mM, 10 mM as filed; unlikely as a test dose",-39.38%
CC(C)N1CCO[C@@H]2CN(S(=O)(=O)c3cccs3)CC[C@@H]2C1.O=C(O)C(F)(F)F,Percent Effect,"30.3 µM, […]",-39.91%
COc1ccc(OC)c(CN2CCc3nc4ccsc4c(=O)n3CC2)c1.Cl,Percent Effect,"30.3 µM, […]",12.93%
OC[C@@H]1CCCN1c1nccc(-c2c[nH]nc2-c2ccncc2)n1,Percent Effect,"30.3 µM, […]",21.87%
OC[C@H]1CCCN1c1nccc(-c2c[nH]nc2C2CCCCC2)n1,Percent Effect,"30.3 µM, […]",98.96%
OC[C@H]1CCCN1c1nccc(-c2cncnc2C2CCCCC2)n1,Percent Effect,"30.3 µM, […]",-14.29%
CCc1noc(C(C)N(C)CC(=O)Nc2ccc(Br)cc2C)n1 (stereo not drawn),Percent Effect,"30 µM, 30.03 µM",-22.21%
COc1ncccc1CN1C[C@@H]2COC[C@]2(COCC(=O)N(C)C)C1.O=C(O)C(F)(F)F.O=C(O)C(F)(F)F,Percent Effect,"30 µM, 30.03 µM",-7.446%
